Reference: the supplement of paper PMC6555819

What was measured:
Test in all cases: PBM binding z-score (relative to random genomic background probes); higher = stronger binding; sequences stand for … in GC…GCGATTGACAGCGTAGAATGAAGG
[1] = system: FXR:RXRa (NR concentration 270 nM, RXRa partner concentration 90 nM)
Method in brief: (§1)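 Regression normalization was applied to scanned fluorescence from custom Agilent 4×180K protein-binding microarrays. Before scanning, arrays were incubated 1 h with ligand-free nuclear receptor dimers, and binding was detected with antibodies against each partner (one per run). Binding z-scores use the random background probes as reference.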

[2] = system: LXRa:RXRa (NR concentration 270 nM, RXRa partner concentration 90 nM)
Method in brief: as §1

[3] = system: LXRa homodimer (NR concentration 270 nM)
Method in brief: as §1

[4] = system: LXRb:RXRa (NR concentration 270 nM, RXRa partner concentration 90 nM)
Method in brief: as §1

[5] = system: LXRb homodimer (NR concentration 270 nM)
Method in brief: as §1

[6] = system: PPARa:RXRa (NR concentration 270 nM, RXRa partner concentration 90 nM)
Method in brief: as §1

[7] = system: PPARg:RXRa (NR concentration 180 nM, RXRa partner concentration 90 nM)
Method in brief: as §1

[8] = system: PPARg:RXRa 270nM:90nM, anti-RXR (NR concentration 270 nM, RXRa partner concentration 90 nM)
Method in brief: as §1

[9] = system: PPARg:RXRa 30nM:10nM, anti-RXR (NR concentration 30 nM, RXRa partner concentration 10 nM)
Method in brief: as §1

[10] = system: PPARg:RXRa 90nM:30nM, anti-RXR (NR concentration 90 nM, RXRa partner concentration 30 nM)
Method in brief: as §1

[11] = system: PPARg:RXRa DBDmut IVT, anti-RXR (DBD mutation: RXRa K156A/R161A, NR concentration 270 nM, RXRa partner concentration 90 nM)
Method in brief: as §1

[12] = system: PPARg:RXRa IVT, anti-PPARg (NR concentration 270 nM, RXRa partner concentration 90 nM)
Method in brief: as §1

[13] = system: PPARg DBDmut:RXRa IVT, anti-PPARg (DBD mutation: PPARg1 K132A/R137A, NR concentration 270 nM, RXRa partner concentration 90 nM)
Method in brief: as §1

[14] = system: PPARg DBDmut IVT, anti-PPARg (DBD mutation: PPARg1 K132A/R137A, NR concentration 270 nM)
Method in brief: as §1

[15] = system: PPARg homodimer (NR concentration 180 nM)
Method in brief: as §1

[16] = system: PXR:RXRa (NR concentration 270 nM, RXRa partner concentration 90 nM)
Method in brief: as §1

[17] = system: PXR homodimer (NR concentration 270 nM)
Method in brief: as §1

[18] = system: RARa:RXR (NR concentration 270 nM, RXRa partner concentration 90 nM)
Method in brief: as §1

[19] = system: RARa homodimer (NR concentration 270 nM)
Method in brief: as §1

[20] = system: RARb:RXRa (NR concentration 270 nM, RXRa partner concentration 90 nM)
Method in brief: as §1

Row | Sequence | PBM binding z-score [1] | PBM binding z-score [2] | PBM binding z-score [3] | PBM binding z-score [4] | PBM binding z-score [5] | PBM binding z-score [6] | PBM binding z-score [7] | PBM binding z-score [8] | PBM binding z-score [9] | PBM binding z-score [10] | PBM binding z-score [11] | PBM binding z-score [12] | PBM binding z-score [13] | PBM binding z-score [14] | PBM binding z-score [15] | PBM binding z-score [16] | PBM binding z-score [17] | PBM binding z-score [18] | PBM binding z-score [19] | PBM binding z-score [20]
1 | TCTCGGAGGACACGAAAGCTCAGAGCTCGACATC | 0.278 | -0.178 | -0.494 | -0.291 | -1.33 | 0.0148 | 0.133 | 0.762 | 2.01 | 1.21 | 1.28 | 0.237 | -0.991 | -1.02 | -0.895 | -0.392 | -0.855 | -0.157 | -0.395 | 1.31
2 | CGAACTAGGTCACCGGAAGGTCAAAGTCCGCATG | 6.15 | 5.95 | 4.65 | 5.17 | 0.515 | 6.04 | 9.75 | 7.7 | 5.33 | 7.57 | 7.98 | 8.54 | 0.875 | 0.855 | 8.74 | 5.95 | 2.08 | 7.52 | 2.97 | 5.2
3 | TCTGCTAGGCCAGTTGGTCAGCTAACGAGCTGCC | -3.09 | -0.955 | -1.26 | -1.27 | -0.666 | -0.606 | -1.07 | 0.229 | 0.768 | 0.446 | 0.789 | 0.538 | -0.123 | -0.684 | -2.67 | -0.743 | -1.82 | -0.933 | -1.48 | 0.442
4 | AGAACGCGGGCAATGAGTTGATAGCACGGGTGGC | -0.43 | -0.534 | -0.756 | -1.26 | -1.21 | -0.548 | 0.71 | -0.504 | -0.182 | -0.404 | 0.179 | -0.0527 | 0.2 | -0.67 | -0.548 | -0.0595 | 0.229 | -0.166 | -0.629 | 0.349
5 | TCAGATAGGTGAAGGTAACTCAGGTACGCAGTCG | 0.487 | 1.73 | -0.148 | 0.791 | -0.21 | 1.32 | 1.01 | 2.26 | 3.97 | 3.01 | 3.31 | 1.87 | 0.193 | -0.0331 | 0.849 | 0.435 | 0.291 | 0.668 | 0.648 | 1.1
6 | ATATGTAGGTTAAGGGTCCTTCAGGTTGGTTCGC | 0.735 | 1.21 | 0.278 | 1.18 | 0.267 | 4.59 | 8.87 | 8.11 | 8.31 | 9.26 | 7.65 | 7.29 | 1.78 | 0.916 | 2.1 | 1.1 | 0.435 | 1.23 | 0.703 | 1.24
7 | ATCGAAAGGCCGAAGGTGAGTATACCCACCCGAA | -0.216 | -0.00303 | -0.202 | -0.349 | -0.732 | 0.657 | 1.25 | 1.31 | 0.275 | 0.738 | -0.869 | 0.122 | -0.0521 | -0.507 | -0.197 | -0.245 | -0.678 | 0.273 | -0.544 | 1.04
